Assay results from PubChem BioAssay (NCATS).
Inconclusive results are not listed. Calls of active or inactive are those of the source. The call rests on the fitted dose curve; in most records, active means well fitted activation curve with a large enough effect; inconclusive means small, poorly fitted or top-dose-only effect; inactive means flat fitted curve, though single readings scatter.

Experiment: Cellular Toxicity (caspase-3) Hek293 (AID 664);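 further: cells exposed to compound for 16 h at 37 °C before readout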
Details: HEK293 caspase-3 activation, DMSO = 0%, 100 µM tamoxifen = 100%; at 92.2 µM (top of the series)
Excerpt: NIH Chemical Genomics Center [NCGC]
NIH Molecular Libraries Screening Centers Network [MLSCN]
National Institutes of Environmental Health Sciences [NIEHS]
National Toxicology Program [NTP]
We have developed a 1536-well cell-based assay for quantitative high throughput screening (qHTS) against a number of cell lines to determine in vitro caspase 3/7 of small molecules. This particular assay uses the Hek 293 cell line which is derived from human embryonic kidney cells.
NCGC Assay Protocol Summary:
The Caspase-Glo 3/7 assay (Promega) is a homogeneous method to measure caspase-3 and caspase-7 activities in cultured cells. The quantitation of caspase 3/7 activity is based on the cleavage of a peptide-aminoluciferin substrate. After caspase cleaves the substrate the free aminoluciferin is liberated and serves as the substrate of luciferase, which generates the light. The luminescent signal is proportional to amount of caspase 3/7 activity present.
Using the Caspase-Glo 3/7 assay, the amount of caspase 3/7 activity was measured in the Hek 293 cell line with complete culture medium following compound treatment for 16 hours. The assay was performed in opaque white 1536-well plates. In the screen, tamoxifen and doxorubicin were used as positive controls. Library compounds were measured for their ability to cause the activation of caspase 3/7 in the cell line, as reflected by an increase in luminescence signal, in a concentration-dependent manner. Data were normalized to the controls for basal activity (DMSO only) and 100% stimulation (100 uM tamoxifen). AC50 values were determined from concentration-response data modeled with the standard Hill equation.
qHTS protocol for caspase 3/7 assay in Hek 293 cells
[Step] [Parameter] [Value] [Description]
2. Time; 5 hr; 37 °C incubation
4. Controls; 23 nL; Tamoxifen 0.23 uM to 100 uM & Doxorubicin 7.0 pM to 100 uM
5. Time; 16 hr; 37 °C incubation
6. Reagent; 5 uL; Caspase-Glo 3/7 reagent
7. Time; 20 min; Room Temperature
8. Detection; Luminescence; Viewlux plate reader
Keywords: caspase 3/7, apoptosis, Hek 293 cell line, luminescence, NTPHTS, NTPHTS_NCGC, NIEHS, EPA, DSSTox, MLSMR, MLSCN, NIH Roadmap, qHTS, NCGC

SMILES | caspase-3 activation
CC(N)CN (stereo not given) | 3.47% (inactive)
CCCCCCC(=O)O | 0.189% (inactive)
O=C(Cl)c1c(Cl)cccc1Cl | 0.529% (inactive)
O=[N+]([O-])c1ccc(Cl)cc1Cl | 1.91% (inactive)
OC(CCl)CCl | 2.01% (inactive)
CC(C)=CCl | 1.55% (inactive)
O=C(O)c1ccc(CO)o1 | -0.635% (inactive)
Cc1cccc(C(=O)O)c1[N+](=O)[O-] | 3.47% (inactive)
O=C(O)c1ccccc1C(=O)O | 3.14% (inactive)
CCC(O)C(C)(C)C (stereo not given) | 1.79% (inactive)
CC(C)(c1cc(Br)c(OCC(Br)CBr)c(Br)c1)c1cc(Br)c(OCC(Br)CBr)c(Br)c1 (stereo not given) | 16.5% (inactive)
Cc1nc2ccc(Cl)cc2[nH]1 | -1.32% (inactive)
COCCOC(=O)c1ccccc1C(=O)OCCOC | 0.308% (inactive)
O=Cc1ccc(C(=O)O)cc1 | -1.79% (inactive)
CC=O | 2.27% (inactive)
CCN(CC)c1cccc(O)c1 | 0.00739% (inactive)
Nc1cc(Cl)c(N)c(Cl)c1 | -2.67% (inactive)
C=C(C)C(=O)OCC(C)C | -0.498% (inactive)
C=CC(=O)NC(C)C | 2.01% (inactive)
CCC1CO1 (stereo not given) | -0.425% (inactive)

SMILES | caspase-3 activation
Nc1cccc(N)c1 | -1.72% (inactive)
O=C(O)c1ccc(Cl)cc1Cl | 2.7% (inactive)
Cc1cc([N+](=O)[O-])ccc1N | -2.55% (inactive)
CCOC(=O)C(C)C(C)=O (stereo not given) | -0.825% (inactive)
Nc1cccc([N+](=O)[O-])c1 | 0.377% (inactive)
Nc1ccc(F)cc1F | 0.487% (inactive)
Cc1cccc2sc(N)nc12 | 1.8% (inactive)
NC(=O)c1cccc([N+](=O)[O-])c1 | 2% (inactive)
CCC(C)(C)OC | -1.93% (inactive)
CC(=O)c1nccs1 | 4.27% (inactive)
Cc1cccc([N+](=O)[O-])c1C(=O)O | 2.11% (inactive)
CNC(=O)c1ccccc1 | -0.658% (inactive)
CCOc1cccc(N)c1 | -0.477% (inactive)
C1CCC2OC2C1 (stereo not given) | 1.05% (inactive)
O=C(O)c1ccc(C(=O)O)cc1 | -1.8% (inactive)
CC(=O)CC(C)C | -0.532% (inactive)
CC(C)=C1CCC(C)CC1=O (stereo not given) | -0.681% (inactive)
CC/C(C)=N/O | 1.42% (inactive)
C=C(C)OC(C)=O | -0.975% (inactive)
c1ccc2[nH]cnc2c1 | -0.791% (inactive)
